# Assay outcomes deposited in PubChem by National Center for Advancing Translational Sciences (NCATS).
# Pf growth 48h – Primary qHTS for delayed death inhibitors of the malarial parasite plastid, 48 hour incubation. P. falciparum luciferase growth in erythrocytes, 48 h. Potency, µM (highest dose often 28.7 µM), for the others: at the top dose activity change, negative = inhibition, usual class: inhibitors. actives 5.9% (n = 310,000); also: potency is read from the fitted curve at half-maximal effect; % is scaled to controls: 0 for no effect and ±100 for the full control effect
#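 Here the parasites carry a stable luciferase gene and grow inside erythrocytes in Albumax-based RPMI medium with compound for one erythrocytic cycle. Activity is scored as loss of luminescent signal.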
# AmpC inh no detg – qHTS Inhibitors of AmpC Beta-Lactamase (assay without detergent). P00811. Potency, µM (highest dose often 57.1 µM), for inactives: at the top dose activity change, negative = inhibition, usual class: inhibitors. actives 0.52% (n = 330,000). AmpC nitrocefin hydrolysis, absorbance 480 nm, 0.0001% Triton;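 also: potency is read from the fitted curve at half-maximal effect; plate controls were no compound for no effect and no enzyme for full effect; nearly all actives have a fitted effect of over 20% in size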
# Target sequence (P00811 whole entry, looked up): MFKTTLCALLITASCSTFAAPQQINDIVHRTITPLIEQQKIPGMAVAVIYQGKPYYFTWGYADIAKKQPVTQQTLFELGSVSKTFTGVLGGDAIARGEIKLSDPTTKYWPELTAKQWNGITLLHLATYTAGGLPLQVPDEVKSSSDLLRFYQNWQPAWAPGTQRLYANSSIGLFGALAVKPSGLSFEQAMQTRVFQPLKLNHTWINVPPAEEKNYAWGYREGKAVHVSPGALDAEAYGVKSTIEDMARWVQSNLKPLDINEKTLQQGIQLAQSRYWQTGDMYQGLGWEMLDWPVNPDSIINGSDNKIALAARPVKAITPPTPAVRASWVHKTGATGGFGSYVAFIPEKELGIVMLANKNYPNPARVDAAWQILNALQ
#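 20 mM phosphate pH 7.0 + 0.01% (detergent screen) or 0.0001% Triton X-100; 5.3 nM AmpC reagent; cpd preinc 15 min RT; nitrocefin (800 uM stock) to start; A480 q20 s × 4 min; Activity was normalised to no-enzyme and no-compound control wells.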
# AmpC detergent – qHTS Inhibitors of AmpC Beta-Lactamase (assay with detergent) | AmpC hydrolysis of nitrocefin, absorbance 480 nm, 0.01% Triton | Potency, µM (titrated, usually from 114 µM), for the others: top-dose activity change, negative = inhibition, actives largely listed as inhibitors | P00811 | AID 485294, 2010 | actives 0.041% (n = 370,000);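 also: potency is read from the fitted curve at half-maximal effect; 0% = no-compound wells and -100% = no-enzyme wells; nearly all actives have a fitted effect of over 25% in size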
#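 AmpC (5.3 nM in the dispensed reagent) in 20 mM phosphate pH 7.0 with 0.01% (detergent screen) or 0.0001% Triton X-100 was preincubated with compounds for 15 min at room temperature. Nitrocefin was then added from an 800 uM solution, and hydrolysis was followed at 480 nm.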
# SARS PLpro yeast-1 – qHTS of Yeast-based Assay for SARS-CoV PLP | S. cerevisiae expressing SARS-CoV PLpro, growth rescue | AID 485353, 2010 | actives 0.19% (n = 330,000) | Potency, µM (top dose mostly 32.9 µM), for the others: top-dose activity, positive = growth rescue, most hits filed as activators; calls by dose curve; also: potency is read from the fitted curve at half-maximal effect; 0% is about no effect; nearly all actives have a fitted effect of over 55% in size
# Pf growth 96h – Primary qHTS for delayed death inhibitors of the malarial parasite plastid, 96 hour incubation; actives 6.9% (n = 320,000); Potency, µM (top dose mostly 28.7 µM), without a hit: at the top dose activity change, negative = inhibition, actives largely listed as inhibitors; P. falciparum luciferase reporter growth, 96 h; also: potency is read from the fitted curve at half-maximal effect; % is scaled to controls: 0 for no effect and ±100 for the full control effect
#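 Two parasite generations (96 h, 37 C, 5% CO2) of compound exposure in infected erythrocytes (0.05% parasitemia, 2% hematocrit). Luciferase-reporter P. falciparum; decreased luminescence indicates inhibited growth, aimed at apicoplast-acting delayed death.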
# Sm TGR inh – qHTS Assay for the Inhibitors of Schistosoma Mansoni Peroxiredoxins; Schistosoma mansoni thioredoxin glutathione reductase (TGR), Q962Y6; purified TGR, DTNB reduction, TNB absorbance 405 nm; Potency, µM (doses to about 114 µM), without a hit: at the highest dose activity change, negative = inhibition, most hits filed as inhibitors; actives 3% (n = 360,000); AID 485364, 2010; also: potency is read from the fitted curve at half-maximal effect; % is scaled to controls: 0 for no effect and ±100 for the full control effect; nearly all actives have a fitted effect of over 60% in size
#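 First, TGR (20 nM dispensed) and NADPH were mixed with compound. Second, a 15 min room-temperature incubation followed. Third, further NADPH and then DTNB were added to start the reaction. Finally, TNB absorbance was monitored kinetically.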
# SARS PLpro yeast-2 – qHTS of Yeast-based Assay for SARS-CoV PLP: Hit Validation | yeast expressing SARS-CoV PLpro, growth phenotype rescue | actives 19% (n = 1,000) | calls only | shares compounds with SARS PLpro yeast-1 | AID 652038, 2013; call rule not given here
# * hit, by the source's call; i = inactive; ? = inconclusive; / = no result given; + = active, no number. Compounds with a hit are over-represented: about 12% of the library has one in this group of screens. Unless noted, calls follow the shape of the dose curve; as a rule, active = well fitted curve in the direction sought with a large enough effect; inconclusive = small, poorly fitted or top-dose-only effect, or another doubt; inactive = no such curve, though single readings can be large; an effect the other way counts as inactive or inconclusive.
SMILES,Pf growth 48h,AmpC inh no detg,AmpC detergent,SARS PLpro yeast-1,Pf growth 96h,Sm TGR inh,SARS PLpro yeast-2
CC(=O)c1ccc(N(C(=O)Cn2nnc3ccccc32)C(C(=O)NCc2ccccc2)c2ccccn2)cc1 (centres undefined),-0.9%,34.2%,?,17.8µM*,6.9%,-1.3%,i
CCOC(=O)c1c(S(=O)(=O)N2CCCC(C(=O)Nc3cccc(CC)c3)C2)c(C)n(CC)c1C (centres undefined),/,/,-9.1%,/,/,-5.4%,/
COc1ccc2c3n([n+]([O-])c2c1)CCN=C3c1ccc(Cl)cc1,-16.0%,-16.4%,1.1%,?,56.2%,-3.4%,i
CCCCn1c(N)c(N(CC(C)C)C(=O)CCNC(=O)c2ccc(Cl)cc2)c(=O)[nH]c1=O,-9.2%,-5.5%,2.1%,-0.7%,-12.4%,14.0%,/
ClCc1nnc(-c2cc3c(s2)CCCC3)o1,?,-26.7%,7.9%,?,10.4µM*,-8.0%,i
N#Cc1ccc(Oc2ccc(-c3cnc4ccccc4n3)cc2)cc1C#N,10.6%,-12.3%,-2.6%,2µM*,443.8%,2.2%,+
Cc1ccc2c(c1)c(=O)c(Br)c(C)n2Cc1ccccc1,?,23.0%,-4.0%,?,-21.7%,1.9%,i
CCC(OC(=O)c1ccco1)C(=O)NCc1ccco1 (centres undefined),-7.9%,14.2%,?,-1.4%,-1.6%,0.0%,/
O=C(NNC(=O)c1cc(Cl)ccc1O)c1ccc(NS(=O)(=O)c2cccs2)cc1,-1.0%,-31.8%,?,?,16.7%,1.6%,?
COc1ccc(-c2nc(CSCC(=O)NCCc3ccc(C)cc3)c(C)o2)cc1OC,/,/,?,/,/,-11.3%,/
COc1ccc(Cn2c(O)c(/C=N/NC(=O)c3ccccc3O)c(=O)[nH]c2=O)cc1,-1.7%,-53.3%,-6.4%,10µM*,4.7%,?,i
CN(CCNC(=O)Cn1c(=O)sc2ccccc21)Cc1ccccc1,/,-3.8%,?,?,4.65µM*,0.0%,i
CCCCOC(=O)Oc1ccc2c(=O)c(Oc3cc(C)cc(C)c3)coc2c1,12.4%,-18.1%,?,?,2.0%,?,i
CCOc1ccc(C(=O)NCC(=O)N2CCN(c3ccccc3O)CC2)cc1,?,2.7%,0.1%,-1.9%,-23.1%,0.1%,/
Cc1ccc2[nH]c(=O)c(C3C(C#N)=C(N)Oc4c3ccc3cccnc43)cc2c1 (centres undefined),?,-18.6%,2.3%,12.6µM*,/,15.8µM*,+
Cc1ccc(-c2cc(C(=O)N3CCN(c4ccc(O)cc4)CC3)c3ccccc3n2)cc1,/,19.6%,/,-11.6%,/,/,/
COc1ccc(Cn2c(O)c(/C=N/NC(=O)c3ccccc3)c(=O)[nH]c2=O)cc1,11.7%,-25.2%,?,10µM*,-27.7%,?,i
Cc1ccc(/C=C/C(=O)c2ccccc(=O)c2O)cc1C,8.28µM*,-32.9%,?,?,9.28µM*,31.6µM*,?
O=S(=O)(c1ccc2ccccc2c1)N(CC(O)CN1CCOCC1)c1ccccc1 (centres undefined),-30.8%,106.5%,-14.5%,?,30.0%,-0.5%,i
CC(=O)OCCOc1nc(NC(C)C)nc(NC(C)C)n1,-4.6%,-20.9%,-14.8%,-9.1%,?,-3.1%,/
Cc1[nH]c(=S)sc1Cc1ccc(F)cc1,-8.5%,-30.6%,-9.9%,10µM*,9.0%,-5.2%,i
Cc1c(C(=O)N2CCN(S(=O)(=O)c3ccc(F)cc3)CC2)oc2ccccc12,-23.9%,-5.9%,-14.3%,?,?,4.8%,i
CCOC(=O)C1CCN(c2cc3c(cc2NC(=O)c2ccc(Cl)cc2)n(C)c(=O)n3C)CC1,/,/,3.7%,/,/,-3.3%,/
CCN(CC)C(=O)Cn1c(=O)n(Cc2ccc(C(=O)NCCc3ccc(OC)c(OC)c3)cc2)c(=O)c2ccccc21,/,/,21.7%,/,/,-0.5%,/
CCC(C)n1c(OC)nc2c1c(=O)n(C)c(=O)n2C (centres undefined),-7.5%,-4.1%,1.0%,-0.7%,?,1.3%,/
SMILES,Pf growth 48h,AmpC inh no detg,AmpC detergent,SARS PLpro yeast-1,Pf growth 96h,Sm TGR inh,SARS PLpro yeast-2
Cc1ccc(CC(=O)O/N=C(\N)c2cccc([N+](=O)[O-])c2)cc1,31.2%,-15.5%,?,/,14.7µM*,3.9%,i
Cc1ccc(S(=O)(=O)c2cc3c(=O)n4ccccc4nc3n(CCCN3CCOCC3)c2=N)cc1C,?,77.4%,-10.5%,-13.3%,?,2.1%,/
Cn1cc(CN2CCCC(C(=O)c3ccc(-c4ccccc4)c(F)c3)C2)cn1 (centres undefined),?,90.8%,4.7%,-0.9%,?,4.9%,/
O=C(NCc1ccco1)C(c1ccc(F)cc1)N(Cc1cccnc1)C(=O)Cn1nnc2ccccc21 (centres undefined),?,-27.1%,?,-0.3%,?,?,/
COC(=O)c1ccc(OC(=O)c2cccnc2)cc1,-1.3%,-2.3%,-9.1%,15.8µM*,?,-22.0%,?
CNCCCN1c2ccccc2CCc2ccccc21,?,0.7%,?,17.8µM*,?,-11.5%,i
COc1ccc2oc(C(=O)OCC(=O)N(C)CC(=O)Nc3ccc(F)cc3)c(C)c2c1,10.4%,22.0%,1.4%,?,-1.8%,4.3%,i
O=C(N/N=C/c1c(O)n(Cc2ccccc2)c(=O)[nH]c1=O)c1ccccc1O,12.1%,-36.5%,-11.7%,10µM*,?,25.1µM*,i
Brc1ccc(-c2csc(N3CCCCC3)n2)cc1,?,-35.5%,?,-11.6%,?,1.6%,/
C/C=C/c1ccc(OCCCNC(C)CC)c(OC)c1 (centres undefined),/,3.5%,0.3%,22.4µM*,5.9%,-8.0%,i
CCOc1ccccc1C(=O)Nc1cc(-c2nc3cccnc3s2)ccc1C,/,/,-8.8%,/,/,-1.1%,/
CC(C)N1CCN(Cc2cccs2)CC1CCO (centres undefined),-21.7%,-22.4%,5.1%,0.0%,?,4.3%,/
CCOc1ccccc1NC(=O)N1CCc2c(sc(C)c2CC)C1c1ccccc1 (centres undefined),/,/,2.9%,/,/,-2.0%,/
